In the GenesisPotency data set:
The campaign covered roughly 290,000 compounds. About 3,000 (1%) were called active. Rule as the data show it: active = inhibition mostly above about 36% (no sharp cut-off); inactive = mostly below about 34%. This excerpt belongs to a sample that is enriched for actives.

Biological target: T1, Nucleotide-binding oligomerization domain-containing protein 1, Homo sapiens (UniProt Q9Y239)
T1 sequence (whole entry): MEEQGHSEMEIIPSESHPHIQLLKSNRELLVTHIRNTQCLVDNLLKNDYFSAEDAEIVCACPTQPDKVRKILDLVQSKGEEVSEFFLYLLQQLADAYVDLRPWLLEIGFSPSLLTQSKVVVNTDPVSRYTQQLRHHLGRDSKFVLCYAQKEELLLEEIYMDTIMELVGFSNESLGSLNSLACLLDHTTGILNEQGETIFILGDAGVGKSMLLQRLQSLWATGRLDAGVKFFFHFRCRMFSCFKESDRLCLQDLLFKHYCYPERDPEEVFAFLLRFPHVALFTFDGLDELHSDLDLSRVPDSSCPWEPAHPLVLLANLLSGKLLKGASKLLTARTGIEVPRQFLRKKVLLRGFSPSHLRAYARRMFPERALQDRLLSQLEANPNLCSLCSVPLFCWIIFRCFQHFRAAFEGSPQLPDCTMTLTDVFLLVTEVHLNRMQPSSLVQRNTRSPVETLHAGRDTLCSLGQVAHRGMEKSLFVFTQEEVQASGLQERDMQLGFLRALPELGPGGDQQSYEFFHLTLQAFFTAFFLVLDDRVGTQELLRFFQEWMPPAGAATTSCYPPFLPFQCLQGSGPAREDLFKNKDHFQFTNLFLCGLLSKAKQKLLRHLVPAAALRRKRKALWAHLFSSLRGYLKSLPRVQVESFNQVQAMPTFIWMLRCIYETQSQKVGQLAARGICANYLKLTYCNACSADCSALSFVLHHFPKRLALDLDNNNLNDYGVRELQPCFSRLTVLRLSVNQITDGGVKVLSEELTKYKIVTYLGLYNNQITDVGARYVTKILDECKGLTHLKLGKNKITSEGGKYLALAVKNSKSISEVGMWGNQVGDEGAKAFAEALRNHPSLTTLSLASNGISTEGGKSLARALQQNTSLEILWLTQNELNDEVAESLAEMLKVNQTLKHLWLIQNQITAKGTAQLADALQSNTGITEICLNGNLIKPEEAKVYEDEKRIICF
Test: NOD1 signaling inhibitors, primary screen, cell-based, luminescence, uHTS (AID 1578)

outcome, active:
C=C1C(=O)O[C@@H]2C[C@@H](C)[C@@H]3C=CC(=O)[C@@]3(C)[C@@H](OC(C)=O)[C@H]12
O=C(Nc1nnc(-c2ccc3c(c2)CCCC3)o1)c1ccccc1
Cc1ccc(Cc2cnc(N3C(=N)SC(C)C3=O)s2)cc1 (stereo not given)
COc1cc(C(=O)N/N=C(\c2ccccc2)c2ccccn2)cc(OC)c1OC
O=c1c2ccccc2nc(/C=C/c2ccc([N+](=O)[O-])o2)n1CCCO
NS(=O)(=O)c1ccc(Sc2nc3ccccc3s2)c([N+](=O)[O-])c1
CCc1ccc(N(CC)c2ncnc3nc[nH]c23)cc1
Cc1c(C(=O)N2CCN(Cc3ccc4c(c3)OCO4)CC2)sc2ncnc(N3CCN(c4ccccc4)CC3)c12
CC(=O)c1c(C)[nH]c(C(=O)COC(=O)c2cccc(S(=O)(=O)N(C)c3ccccc3)c2)c1C
C/C(=N\NC(=O)c1ccc(Cl)c(Cl)c1)c1ccccn1
Brc1ccc2ncnc(NCc3cccnc3)c2c1
COc1ccc(C2=Nn3c(nnc3-c3ccncc3)SC2)cc1
Cc1ccc2nc(-c3ccc4c(c3)OCCO4)cn2c1
C[C@@H]1C[C@@H]2O[C@H]2/C=C\C=C\C(=O)Cc2c(Cl)c(O)cc(O)c2C(=O)O1
COc1cc(NC(=O)COc2cc(O)c3c(c2)OC(C)(C)CC3=O)cc(OC)c1OC
COc1ccc(-c2csc(NC(=O)c3ccccc3NS(=O)(=O)c3ccc(C)cc3)n2)cc1
Cc1nn(-c2ccccc2)c(Cl)c1C(=O)N1CCN(c2ncnc3c2cnn3-c2ccccc2)CC1
COc1cc(/C=C/c2ccc3cccc(O)c3n2)ccc1O
CC(C)n1c(CN(C)Cc2ccccc2)nc2c1c(=O)n(C)c(=O)n2C
OCCCNc1ncnc2scc(-c3ccc(Cl)cc3)c12
N#C/C(=C(/O)Cc1cccc2ccccc12)c1nc2ccccc2s1
CC(=O)n1c(Cl)c(NC(=O)CCl)c2ccccc21
O=C(Nc1nnc(-c2ccc(F)cc2)o1)c1cc(Cl)sc1Cl
O=[N+]([O-])c1ccc(NC(=S)NCCc2ccc(Cl)cc2)cc1
Cc1ccc(OCCN2CCN(c3ncnc4sc(C)c(C)c34)CC2)cc1
CN(C)c1ccnc2sc(C(N)=O)c(N)c12
C/C(=N\NC(=O)C(C)Oc1ccc([N+](=O)[O-])cc1)c1ccccn1 (stereo not given)
O=C(Nc1ccc(S(=O)(=O)N2CCCCC2)cc1)c1ccc(CN2CCc3ccccc3C2)cc1
CCCS(=O)(=O)c1nnnn1-c1cccc(OC)c1
Cc1ccc(Cl)cc1N1CCN(C(=O)CSc2nnc3n2C(C)(C)Cc2ccccc2-3)CC1
O=C(Nc1nnc(-c2ccccc2)o1)c1ccc(Cl)cc1
COc1ccc(CNc2ncnc3ccccc23)cc1
O=C(Nc1ccc(Cl)c(S(=O)(=O)N2CCOCC2)c1)c1ccc(OCC2CCCO2)cc1 (stereo not given)
O=C(Nc1cccc(S(=O)(=O)N2CCCCC2)c1)c1ccccc1NS(=O)(=O)c1ccc(F)cc1
COc1ccc(N=C2NC(=O)/C(=C/c3ccc(O)c(OC)c3)S2)cc1
O=C(Nc1nc(-c2cc(F)ccc2F)cs1)c1ccccn1
COc1ccc(S(=O)(=O)Nc2ccccc2C(=O)Nc2nc(-c3ccc(F)cc3)cs2)cc1OC
COc1ccc(CCNC(=S)N2CCC(Cc3ccccc3)CC2)cc1OC
O=C(NC1CCCCC1)C(c1cccnc1)N(C(=O)CCl)c1cccc(Cl)c1 (stereo not given)
CCOc1ccc(-c2nnc(NC(=O)c3ccc(OCC(C)C)c(OC)c3)o2)cc1
N#C/C(=C\C=C\c1ccccc1[N+](=O)[O-])C(=O)NC1CCCCC1
Cc1ccc(OCC(=O)c2cc(C)n(Cc3cccs3)c2C)c([N+](=O)[O-])n1
O=c1[nH]c(-c2ccccn2)nc2sc(-c3ccccc3)cc12
O=C(Oc1c(-c2ccccc2)c(=O)n2c3c(cccc13)CC2)c1ccc(Cl)cc1
Cc1nnc(SCC(=O)N2CCC(c3noc4ccc(F)cc34)CC2)s1
COc1ccc(C(=O)CN2C(=O)c3ccccc3S2(=O)=O)cc1
N#CCc1ccc(NC(=O)c2ccc(CN3CCc4ccccc4C3)cc2)cc1
c1ccc(CCc2nn3c(-c4ccncc4)nnc3s2)cc1
O=C(Nc1cc(C(F)(F)F)cc(C(F)(F)F)c1)Nc1cnn(-c2ccc([N+](=O)[O-])cc2)c1C(F)(F)F
Fc1ccccc1/C=N/Nc1nc(-c2ccccn2)nc2ccccc12
CC(NC(=O)OC(C)(C)C)C(=O)Oc1cc2oc(=O)cc(-c3ccccc3)c2cc1Cl (stereo not given)
CCOC(=O)c1sc(NC(=O)c2cc(-c3ccccc3)nc3ccccc23)c(C#N)c1C
CCc1nnc(NC(=O)c2nc(S(=O)(=O)Cc3ccc(C)cc3)ncc2Cl)s1
Cc1c(C)n(Cc2ccccc2)c2ncnc(Cl)c12
O=C(CCl)N1c2ccccc2OCC1c1ccccc1 (stereo not given)
Br.CCCCCCCCCn1c2c(c(=N)c3c1CCC3)CCC2
Cc1c([N+](=O)[O-])c2ccc(O)cc2n1-c1ccccc1
N#C/C(=C(/O)COC(=O)COc1ccc(Cl)cc1)c1nc2ccccc2[nH]1
Cc1[nH]c2ccccc2c1C(=O)CCl
COC(=O)Cc1[nH]n(-c2nc3ccccc3s2)c(=O)c1C(C)=Nc1ccc(C)cc1
O=c1cc(C(F)(F)F)nc(SCc2cccc3ccccc23)[nH]1
CC(=O)c1ccc(N2CCN(C(=S)Nc3ccc(Oc4ccccc4)cc3)CC2)cc1
Cc1ccc(-n2nc3c(=O)n(CC(=O)NC(C)CCc4ccccc4)nc(C)c3c2C)cc1 (stereo not given)
CN(C)CC(CCC(CN(C)C)C(=O)c1ccccc1)C(=O)c1ccccc1.Cl (stereo not given)
CN(C)c1ccnc2sc3c(=O)n(Cc4ccccc4)cnc3c12
O=C(CNC(=O)OCc1ccccc1)Oc1cc2oc(=O)cc(-c3ccccc3)c2cc1Cl
O=C(Nc1ccc(CN2CCOCC2)cc1)c1ccc(-c2ccc(Cl)cc2Cl)o1
COc1cccc(C(=O)Oc2c(Br)cc(Br)cc2/C=N/NC(=O)c2cc(C)[nH]n2)c1
COc1ccccc1CN(Cc1nc2ccccc2c(=O)[nH]1)S(=O)(=O)c1ccc2ccccc2c1
Cc1ccc(-n2nc3c(=O)n(C(C)C(=O)NCCC4=CCCCC4)nc(C)c3c2C)cc1 (stereo not given)
